In ChEMBL document CHEMBL3988442, “University of Dundee, Small-Polar-MMV Screening Library” (2021):
For some assays here: Entries with a potency or affinity are not part of this list.

Experiments:
Parameters in all cases: scale not given: direction of the effect not stated beside the values
[1] = molecular target: Protein translocase subunit SecA (Escherichia coli (strain K12)) (UniProt P10408); assay: Assay to Identify E. coli SecA ATPase Inhibitors; type: functional; settings: 30 µM
[2] = molecular target: T1, Ubiquitin-activating enzyme e1, putative (Leishmania donovani (strain BPK282A1)) (UniProt E9BSI1); assay: Leishmania donovani Ubiquitin Activating Enzyme (LdE1); type: functional; settings: 30 µM
T1 sequence (whole entry): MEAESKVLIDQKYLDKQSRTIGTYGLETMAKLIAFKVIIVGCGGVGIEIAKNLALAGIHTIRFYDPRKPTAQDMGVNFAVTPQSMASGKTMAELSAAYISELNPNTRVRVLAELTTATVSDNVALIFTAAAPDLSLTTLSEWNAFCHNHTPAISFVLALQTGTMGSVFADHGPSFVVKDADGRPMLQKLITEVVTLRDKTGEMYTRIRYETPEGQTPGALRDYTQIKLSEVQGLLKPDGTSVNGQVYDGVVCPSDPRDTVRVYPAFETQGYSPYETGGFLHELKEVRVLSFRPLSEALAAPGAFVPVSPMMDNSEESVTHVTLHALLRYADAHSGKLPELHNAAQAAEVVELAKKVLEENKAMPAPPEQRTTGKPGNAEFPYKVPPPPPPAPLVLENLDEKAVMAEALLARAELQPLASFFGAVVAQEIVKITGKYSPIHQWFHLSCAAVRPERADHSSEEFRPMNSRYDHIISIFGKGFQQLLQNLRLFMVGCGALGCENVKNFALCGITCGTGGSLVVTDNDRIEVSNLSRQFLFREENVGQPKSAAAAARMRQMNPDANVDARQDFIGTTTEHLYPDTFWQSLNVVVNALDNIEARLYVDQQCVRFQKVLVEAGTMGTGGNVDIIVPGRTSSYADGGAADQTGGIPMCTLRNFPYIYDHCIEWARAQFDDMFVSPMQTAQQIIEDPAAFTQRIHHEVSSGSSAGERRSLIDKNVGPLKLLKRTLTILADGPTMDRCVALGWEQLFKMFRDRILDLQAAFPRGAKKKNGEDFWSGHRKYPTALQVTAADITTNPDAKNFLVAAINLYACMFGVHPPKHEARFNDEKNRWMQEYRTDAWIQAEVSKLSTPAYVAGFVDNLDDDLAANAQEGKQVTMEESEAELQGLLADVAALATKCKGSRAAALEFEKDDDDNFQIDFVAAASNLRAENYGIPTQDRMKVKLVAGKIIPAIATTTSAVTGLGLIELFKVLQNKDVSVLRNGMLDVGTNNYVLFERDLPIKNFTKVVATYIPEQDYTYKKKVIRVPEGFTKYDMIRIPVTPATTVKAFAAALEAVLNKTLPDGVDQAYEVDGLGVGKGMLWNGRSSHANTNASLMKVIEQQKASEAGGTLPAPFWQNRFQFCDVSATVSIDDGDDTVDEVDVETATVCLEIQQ

[3] = molecular target: AMP-activated protein kinase, AMPK (Homo sapiens) (UniProt P54646+O43741+P54619+Q9UGJ0+Q9Y478+Q13131+Q9UGI9); assay: AMP-dependent Kinase enzyme assay. An in vitro enzyme assay that detects ADP turnover that is directly proportional to AMPK activity. This uses naive AMPK that is activated during the assay with MK-8722; type: functional; settings: 30 µM
[4] = molecular target: Sialic acid-binding Ig-like lectin 9 (Homo sapiens) (UniProt Q9Y336); assay: Hs-Siglec9 ALPHAscreen SOP 20170721; settings: 10 µM
Chain of Sialic acid-binding Ig-like lectin 9 (Homo sapiens) (Q9Y336 whole entry): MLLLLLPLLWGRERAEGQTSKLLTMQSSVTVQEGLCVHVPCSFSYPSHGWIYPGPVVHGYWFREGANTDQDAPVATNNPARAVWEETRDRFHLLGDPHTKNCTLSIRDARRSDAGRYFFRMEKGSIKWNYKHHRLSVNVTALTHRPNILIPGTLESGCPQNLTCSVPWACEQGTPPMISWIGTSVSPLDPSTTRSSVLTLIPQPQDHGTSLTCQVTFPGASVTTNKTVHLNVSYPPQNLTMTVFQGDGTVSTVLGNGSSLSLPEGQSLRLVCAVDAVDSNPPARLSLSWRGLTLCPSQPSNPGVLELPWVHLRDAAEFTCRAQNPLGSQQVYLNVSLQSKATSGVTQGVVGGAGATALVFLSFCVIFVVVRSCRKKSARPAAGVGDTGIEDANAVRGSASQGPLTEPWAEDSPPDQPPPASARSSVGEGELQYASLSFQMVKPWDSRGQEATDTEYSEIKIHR

[5] = test system: Trypanosoma cruzi; assay: Trypanosoma cruzi phosphomannomutase and mannose-1-phosphate guanylyltransferase assay; type: functional; settings: 10 µM
[6] = molecular target: T2, Arginase-2, mitochondrial (Homo sapiens) (UniProt P78540); assay: in vitro enzyme assay to detect the production of urea directly proportional to the activity of Arginase II; type: functional; settings: 33.3 µM; also: in the data most compounds retested in dose-response had high values
T2 sequence (whole entry): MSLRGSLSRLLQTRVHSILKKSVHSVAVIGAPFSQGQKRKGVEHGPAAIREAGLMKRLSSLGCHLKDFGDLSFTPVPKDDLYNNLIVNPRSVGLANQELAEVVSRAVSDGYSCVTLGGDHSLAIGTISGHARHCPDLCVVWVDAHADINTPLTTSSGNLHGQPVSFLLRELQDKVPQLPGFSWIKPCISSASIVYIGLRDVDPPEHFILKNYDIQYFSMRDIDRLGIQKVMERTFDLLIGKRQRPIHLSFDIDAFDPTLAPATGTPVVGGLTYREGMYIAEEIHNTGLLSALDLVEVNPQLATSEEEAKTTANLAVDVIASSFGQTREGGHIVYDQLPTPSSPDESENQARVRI

[7] = molecular target: T3, Proteasome subunit beta (Trypanosoma cruzi) (UniProt O96673); assay: Trypanosoma cruzi proteasome chymotrypsin-like activity (TcProtChymo) assay.; also: in the data most compounds retested in dose-response had high values; type: functional; settings: 9.37 µM
T3 sequence (whole entry): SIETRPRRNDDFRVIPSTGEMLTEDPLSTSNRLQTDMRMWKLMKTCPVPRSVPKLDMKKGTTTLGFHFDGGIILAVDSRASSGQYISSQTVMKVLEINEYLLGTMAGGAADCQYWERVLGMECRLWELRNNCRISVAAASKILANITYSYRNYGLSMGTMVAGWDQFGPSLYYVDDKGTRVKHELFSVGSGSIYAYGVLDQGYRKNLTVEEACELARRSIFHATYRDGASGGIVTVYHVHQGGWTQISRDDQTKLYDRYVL

[8] = species: Homo sapiens; assay: To identify inhibition of the IFN signalling (Jak-Stat) pathway via expression of an eGFP reporter gene under the control of an IFN-stimulated response element (ISRE) containing MxA promoter.; type: functional; settings: 30 µM
[9] = molecular target: T4, Tyrosyl-tRNA synthetase, putative (Trypanosoma cruzi (strain CL Brener)) (UniProt Q4DSP6); assay: Trypanosoma cruzi tyrosyl tRNA synthetase (TcYRS) _High Tyrosine SOP; type: functional; settings: 30 µM; also: in the data most compounds retested in dose-response had high values
T4 sequence (whole entry): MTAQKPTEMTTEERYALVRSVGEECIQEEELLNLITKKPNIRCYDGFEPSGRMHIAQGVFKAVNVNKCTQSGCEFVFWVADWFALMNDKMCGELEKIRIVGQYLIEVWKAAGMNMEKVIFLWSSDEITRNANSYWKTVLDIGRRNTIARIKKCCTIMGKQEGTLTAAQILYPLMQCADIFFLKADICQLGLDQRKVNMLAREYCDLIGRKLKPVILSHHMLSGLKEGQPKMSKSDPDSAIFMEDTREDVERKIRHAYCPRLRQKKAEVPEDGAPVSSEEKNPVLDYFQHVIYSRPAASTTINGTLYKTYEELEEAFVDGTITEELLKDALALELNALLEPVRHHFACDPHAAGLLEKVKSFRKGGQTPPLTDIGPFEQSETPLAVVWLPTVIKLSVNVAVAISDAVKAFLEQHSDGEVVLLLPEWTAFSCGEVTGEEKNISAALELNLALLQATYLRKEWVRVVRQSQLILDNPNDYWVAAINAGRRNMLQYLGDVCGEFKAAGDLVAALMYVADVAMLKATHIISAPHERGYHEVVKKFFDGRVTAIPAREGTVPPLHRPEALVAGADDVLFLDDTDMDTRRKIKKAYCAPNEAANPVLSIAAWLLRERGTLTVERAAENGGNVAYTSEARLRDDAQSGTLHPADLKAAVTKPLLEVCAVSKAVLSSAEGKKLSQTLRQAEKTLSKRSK

[10] = molecular target: T4, Tyrosyl-tRNA synthetase, putative (Trypanosoma cruzi (strain CL Brener)); assay: Trypanosoma cruzi tyrosyl tRNA synthetase (TcYRS) SOP; type: functional; settings: 30 µM
[11] = molecular target: Chromo domain-containing protein 1 (Saccharomyces cerevisiae (strain ATCC 204508 / S288c) (Baker's yeast)) (UniProt P32657); assay: ScCHD-1 Enzyme Inhibition Assay; type: functional; settings: 30 µM; also: in the data most compounds retested in dose-response had high values
Chain of Chromo domain-containing protein 1 (Saccharomyces cerevisiae (strain ATCC 204508 / S288c) (Baker's yeast)) (P32657 whole entry, the tested form may be a part): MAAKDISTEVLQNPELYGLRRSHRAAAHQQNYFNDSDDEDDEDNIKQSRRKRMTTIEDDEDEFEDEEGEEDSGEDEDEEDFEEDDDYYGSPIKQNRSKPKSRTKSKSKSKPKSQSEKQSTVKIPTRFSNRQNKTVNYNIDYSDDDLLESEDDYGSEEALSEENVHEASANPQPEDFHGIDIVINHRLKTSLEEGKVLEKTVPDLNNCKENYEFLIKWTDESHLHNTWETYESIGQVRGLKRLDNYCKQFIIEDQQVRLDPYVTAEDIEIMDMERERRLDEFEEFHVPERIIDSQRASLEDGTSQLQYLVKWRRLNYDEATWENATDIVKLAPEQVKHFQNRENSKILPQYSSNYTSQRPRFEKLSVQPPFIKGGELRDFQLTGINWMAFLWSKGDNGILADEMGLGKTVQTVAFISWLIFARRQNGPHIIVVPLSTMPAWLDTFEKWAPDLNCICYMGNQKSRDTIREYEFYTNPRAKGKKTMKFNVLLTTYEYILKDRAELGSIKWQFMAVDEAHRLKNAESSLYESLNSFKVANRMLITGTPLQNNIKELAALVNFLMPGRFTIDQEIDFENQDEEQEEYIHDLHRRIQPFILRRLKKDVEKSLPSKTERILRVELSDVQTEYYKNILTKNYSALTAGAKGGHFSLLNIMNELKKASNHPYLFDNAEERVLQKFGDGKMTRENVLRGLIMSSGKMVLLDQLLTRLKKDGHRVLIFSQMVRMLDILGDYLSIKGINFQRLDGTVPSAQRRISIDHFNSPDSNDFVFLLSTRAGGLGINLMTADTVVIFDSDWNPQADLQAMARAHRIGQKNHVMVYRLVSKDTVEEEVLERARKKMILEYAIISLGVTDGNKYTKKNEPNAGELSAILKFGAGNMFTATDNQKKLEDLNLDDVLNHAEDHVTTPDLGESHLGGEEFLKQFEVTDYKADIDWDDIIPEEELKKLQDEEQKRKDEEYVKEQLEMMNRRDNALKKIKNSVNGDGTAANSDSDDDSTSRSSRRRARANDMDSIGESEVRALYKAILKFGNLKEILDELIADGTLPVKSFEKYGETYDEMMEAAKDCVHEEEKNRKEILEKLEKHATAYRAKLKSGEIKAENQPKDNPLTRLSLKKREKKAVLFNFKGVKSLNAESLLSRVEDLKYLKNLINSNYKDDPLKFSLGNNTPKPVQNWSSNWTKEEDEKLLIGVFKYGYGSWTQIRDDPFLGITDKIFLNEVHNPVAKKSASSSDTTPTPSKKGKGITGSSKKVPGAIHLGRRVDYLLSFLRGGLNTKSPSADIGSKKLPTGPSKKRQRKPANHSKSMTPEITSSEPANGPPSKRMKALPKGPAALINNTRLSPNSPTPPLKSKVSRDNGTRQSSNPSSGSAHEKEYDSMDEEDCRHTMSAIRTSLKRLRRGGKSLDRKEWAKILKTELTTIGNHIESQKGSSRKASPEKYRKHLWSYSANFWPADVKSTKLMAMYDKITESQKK

Chain of Protein translocase subunit SecA (Escherichia coli (strain K12)) (P10408 whole entry): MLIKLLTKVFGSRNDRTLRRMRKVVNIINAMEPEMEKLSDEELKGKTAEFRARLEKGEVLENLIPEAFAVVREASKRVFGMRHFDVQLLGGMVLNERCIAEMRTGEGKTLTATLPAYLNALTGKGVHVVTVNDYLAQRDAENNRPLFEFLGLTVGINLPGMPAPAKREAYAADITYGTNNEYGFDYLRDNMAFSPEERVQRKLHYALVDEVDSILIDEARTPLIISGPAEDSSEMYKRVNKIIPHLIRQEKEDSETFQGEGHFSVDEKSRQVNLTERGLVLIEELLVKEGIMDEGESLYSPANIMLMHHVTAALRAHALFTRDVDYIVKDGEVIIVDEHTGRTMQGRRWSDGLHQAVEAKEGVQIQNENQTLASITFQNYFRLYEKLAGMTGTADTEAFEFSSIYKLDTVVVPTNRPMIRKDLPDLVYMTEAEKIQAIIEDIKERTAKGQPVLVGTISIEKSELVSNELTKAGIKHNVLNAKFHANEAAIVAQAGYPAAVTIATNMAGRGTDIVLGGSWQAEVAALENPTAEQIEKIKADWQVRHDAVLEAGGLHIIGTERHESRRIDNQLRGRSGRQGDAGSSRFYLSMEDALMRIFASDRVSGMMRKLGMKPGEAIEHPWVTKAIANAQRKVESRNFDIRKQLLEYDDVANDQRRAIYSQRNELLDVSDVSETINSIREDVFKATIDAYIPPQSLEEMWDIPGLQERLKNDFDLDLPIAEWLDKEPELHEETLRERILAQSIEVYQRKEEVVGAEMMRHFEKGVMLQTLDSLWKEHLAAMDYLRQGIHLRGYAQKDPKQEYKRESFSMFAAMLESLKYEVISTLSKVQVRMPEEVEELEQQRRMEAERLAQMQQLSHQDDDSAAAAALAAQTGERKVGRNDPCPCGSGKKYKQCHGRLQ

| SMILES | Percent Effect [1] | Percent Effect [2] | Percent Effect [3] | Percent Effect [4] | Percent Effect [5] | Percent Effect [6] | Percent Effect [7] | Percent Effect [8] | Percent Effect [9] | Percent Effect [10] | Percent Effect [11] |
| --- | --- | --- | --- | --- | --- | --- | --- | --- | --- | --- | --- |
| CC(C)Cc1nc(OCC(=O)O)c(C#N)c2c1CCC2 | 1.44% | 9.33% | -5.52% | -3.77% | 1.57% | -2.29% | 9.24% | 3.54% | -1.06% | 2.56% | -8.05% |
| Cn1nnc2c1CCN(Cc1ccccc1)C2COCC1CC1 (configuration not stated) | -1.15% | 2.67% | -10.3% | -0.164% | 3.15% | 2.1% | 5.9% | 8.15% | 14.9% | 24.4% | -11.1% |
| CC(C)[C@H](NC(=O)NC1CCS(=O)(=O)C1)C(=O)NCc1ccccc1Cl (some centres not stated) | -0.711% | -6.67% | 4.79% | 4.22% | -6.88% | -4.05% | 3.51% | -4.73% | -5.29% | -2.56% | 1.25% |
| Cc1cc2c(=O)n3c(nc2s1)CCN(Cc1cnn(C)c1C)CC3 | -4.39% | 9.46% | 12.6% | -0.402% | -4.74% | 2.09% | 8.58% | 7.67% | 5.38% | 9.09% | -8.69% |
| CO[C@H]1CCN(Cc2cccc(C)n2)[C@@H]2CN(Cc3cccnc3)C[C@H]12 | -4.37% | 13.7% | -4.89% | 7.4% | 12.3% | -3.99% | 15.5% | 6.58% | 5.21% | 6.17% | -8.06% |
| CCNC(=O)c1cnc(Cc2ccc(F)cc2)s1 | -3.2% | -2.67% | 3.74% | 1.03% | -1.27% | 4.17% | 8.72% | 14.1% | 3.83% | 8.64% | -2.95% |
| CCOc1ccccc1OC1CCN(C(=O)c2nc(=O)[nH][nH]2)CC1 | -5.6% | 18.4% | -5.81% | 1.22% | 10.5% | -3.06% | 13.9% | 18.1% | 6.37% | 19.5% | -9.11% |
| O=C(CCc1ccccc1)NCC1CCN(Cc2ccsc2)CC1 | -2.4% | 13% | 4.5% | -9.22% | -5.62% | 7.1% | 15.3% | 20.5% | 2.12% | 8.97% | -8.15% |
| CN(C)S(=O)(=O)N1CCC[C@]2(C[C@@H](Oc3ccccn3)CO2)C1 | -0.984% | 7.79% | 2.82% | 5.42% | -4.63% | -5.81% | 9.75% | 5% | -1.06% | 6.41% | -6.01% |
| COc1cccc(CN(C)Cc2ccc(C#N)cc2)c1OC | -2.85% | -5.41% | 2.32% | -6% | 0.586% | -1.67% | 7.86% | -3.25% | 4.95% | -3.66% | -5.17% |
| COC(=O)CN(C)C1CCc2ccccc21 (configuration not stated) | -0.581% | 15.8% | 1.01% | 8.14% | 1.5% | 5.36% | 18.4% | -4.6% | 7.35% | 9.76% | -8.13% |
| Cc1cc(C)n(CC(=O)N(C)Cc2csc(-c3cccs3)n2)c(=O)n1 | 0.251% | 0% | -4.15% | 2.64% | 1.66% | 7.29% | 19.5% | 17.8% | 6.01% | 18.5% | -6.32% |
| Cc1cnc(CN(C)C2CCN(CCn3cc(C#N)cn3)C2)o1 (configuration not stated) | 2.65% | 16.2% | -13.3% | -2.11% | -7.83% | -2% | 21.4% | 6.73% | 3.45% | 11.1% | -2.79% |
| Cc1nc(CN(C)C2CCN(CC(=O)N3CCOCC3)C2)no1 (configuration not stated) | -3.5% | 18.9% | -5.27% | -3.82% | -3.62% | -3.14% | 1.98% | 1.74% | 5.94% | 18.3% | -3.28% |
| CN(C)S(=O)(=O)N1C[C@@H]2CC[C@H](C1)N(Cc1ccc3nsnc3c1)C2 | -6.44% | 9.72% | -22.2% | 43.5% | 3.21% | 21.2% | 4.04% | 4.28% | 2.1% | 12.8% | -5.13% |
| Fc1cccc(-c2nc(CN3CCOC(Cn4cncn4)C3)co2)c1 (configuration not stated) | -1.25% | 0% | 1.03% | 1.46% | 8.97% | -1.14% | 4.67% | -3.37% | 0.493% | 3.8% | -3.88% |
| O=C(O)c1ccc(F)c(S(=O)(=O)Nc2c(F)cccc2-n2cccn2)c1 | -6.05% | 2.67% | -4.66% | 12.6% | 2.04% | 3.12% | 8.02% | 2.56% | 4.92% | 8.64% | -3.46% |
| CCS(=O)(=O)N1CCc2c(cccc2NC(=O)NCCOC)C1 | -5.83% | 5.26% | 6.05% | 2.98% | -0.0974% | -2.37% | 7.77% | 8.27% | 4.25% | 13% | -5.11% |
| Cc1ccc(C(=O)N2C[C@@H]3OCCN(CCN4CCCC4)[C@@H]3C2)cn1 | -3.52% | 8.11% | 0.326% | -5.24% | -2.25% | 2.23% | 21% | -5.79% | 5.41% | 15.4% | -1.17% |
| Cn1c(C(F)(F)F)nn(CCNC(=O)CSCc2ccccc2)c1=O | -3.49% | 8.22% | 2.99% | 4.38% | 4.7% | 5% | 4.79% | 14.2% | 4.3% | 15% | -4.6% |
| CC(C)(C)C(=O)Cn1nc(-c2ccccc2F)ccc1=O | -3.18% | 6.67% | 5.01% | 9.44% | 0.393% | -10% | 16.6% | 5.03% | 5.29% | 10.3% | -6.12% |
| O=C(c1ccc2c(c1)OCO2)N1CCCSCC1CN1CCCC1 (configuration not stated) | -4.51% | 7.79% | 6.33% | 7.89% | -1.08% | 5.81% | 8.53% | -0.0393% | 8.47% | 11.5% | -7.09% |
